From PubChem BioAssay
HTR5A ag: counter-screen for OPRM1-OPRD1 agonists: human HTR5A agonism; P47898; HTR5A agonist assay, luminescence, cell-based; activation, % at 9.3 µM; actives 0.61% (n = 340,000); AID 504692; in the data active = activation mostly above about 9.5%, no sharp cut-off; inactive = mostly below about 7.6%;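 note: 0% = cells with vehicle only and 100% = reference agonist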
MOR-DOR inv ag: mu-delta opioid heterodimer inverse agonism; P35372+P41143; AID 504357; inhibition, % at 9.3 µM; actives 0.21% (n = 340,000); cell-based MOR-DOR heterodimer luminescence; in the data active = inhibition above about 22%, passing the limit was not always enough;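 note: 0% = cells with DMSO and 100% = wells without cells with DMSO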
Target sequence (P35372 whole entry, looked up): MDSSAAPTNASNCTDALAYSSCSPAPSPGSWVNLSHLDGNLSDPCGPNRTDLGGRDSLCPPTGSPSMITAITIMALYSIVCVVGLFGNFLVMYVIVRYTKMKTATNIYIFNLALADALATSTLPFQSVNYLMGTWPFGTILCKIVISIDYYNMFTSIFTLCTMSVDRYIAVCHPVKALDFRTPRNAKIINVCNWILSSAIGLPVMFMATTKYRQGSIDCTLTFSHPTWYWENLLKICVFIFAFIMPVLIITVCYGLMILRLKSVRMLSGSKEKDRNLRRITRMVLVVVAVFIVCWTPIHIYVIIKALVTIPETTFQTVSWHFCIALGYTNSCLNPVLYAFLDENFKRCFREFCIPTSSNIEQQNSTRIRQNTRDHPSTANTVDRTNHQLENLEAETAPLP
Target sequence (P41143 whole entry, looked up): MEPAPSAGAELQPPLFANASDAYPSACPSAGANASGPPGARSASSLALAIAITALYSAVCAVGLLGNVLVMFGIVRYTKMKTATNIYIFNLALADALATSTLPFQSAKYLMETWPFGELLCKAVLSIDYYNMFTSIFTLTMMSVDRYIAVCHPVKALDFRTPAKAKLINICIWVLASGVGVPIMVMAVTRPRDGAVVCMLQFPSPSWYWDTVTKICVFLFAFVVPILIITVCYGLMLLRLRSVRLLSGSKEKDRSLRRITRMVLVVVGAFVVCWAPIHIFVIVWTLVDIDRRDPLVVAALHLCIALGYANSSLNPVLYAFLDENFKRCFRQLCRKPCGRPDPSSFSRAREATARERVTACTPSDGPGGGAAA
MOR-DOR ag: OPRM1-OPRD1 heterodimerization agonism. cells, luminescence. activation, % at 9.3 µM. actives 0.3% (n = 340,000). AID 504326; in the data active = activation above about 18%;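 note: 0% = vehicle-treated cells and 100% = reference agonist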
HTR5A inv ctr: counter-screen for OPRM1-OPRD1 inverse agonists: human HTR5A inverse agonism; actives 0.083% (n = 340,000); HTR5A cell line, luminescence; P47898; inhibition, % at 9.3 µM; in the data active = inhibition mostly above about 23%, no sharp cut-off; inactive = mostly below about 18%;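 note: 0% = cells with DMSO and 100% = no-cell wells with DMSO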
An asterisk follows results filed as active. Most compounds without a hit are left out; they make up all but 1.1% or so of the library.

SMILES	HTR5A ag	MOR-DOR inv ag	MOR-DOR ag	HTR5A inv ctr
S=c1[nH]c(-c2ccccc2)cs1	10.2*	-20.1	3.9	-25.2
O=C(Nc1ccccc1)C(Cl)C(=O)c1ccccc1 (stereo not given)	-13.4	95.6*	-19.1	50.7*
CCCc1ccc2oc(C(=O)N3CCN(CCC(N)=O)CC3)c(C)c2c1	0.8	7.4	-1.5	-2.9
CN1C(=O)C(O)(CC(=O)/C=C/c2ccco2)c2ccccc21 (stereo not given)	9.6*	8.2	-1.6	-25.7
Oc1ccccc1C1=NCCNC(C(F)(F)C(F)F)=C1	-0.7	-10.0	1.8	6.0
CC(C)CC(=O)Nc1cc2nn(-c3ccccc3)nc2cc1Cl	9.1*	1.8	-0.4	10.4
C/C(=N/NS(=O)(=O)c1ccc(C)cc1)c1ccc2c(c1)OCO2	4.3	-4.5	0.9	8.5
C/C(=N/Nc1ccc([N+](=O)[O-])cc1)c1ccc(C)cc1C	-3.9	-20.1	4.1	9.3
N#C/C(=C(/O)c1ccco1)c1nc2ccccc2[nH]1	10.9*	11.8	-2.3	-28.1
CC1Oc2ccccc2N(CC(=O)Nc2ccc3c(c2)OCCO3)C1=O (stereo not given)	-3.6	7.6	-1.4	-11.8
Cc1ccc(C)c(C(=O)COC(=O)CNS(=O)(=O)c2ccccc2)c1	0.1	-0.6	0.1	-0.2
O=C(CCC(=O)N(c1ccccc1)C(C(=O)NC1CCCC1)c1ccncc1)Nc1cccnc1 (stereo not given)	3.5	20.4	-3.3	-20.2
CCc1ccc2c(c1)C(=O)C[C@]1(CCC[C@H](C)C1)O2	-0.5	-26.7	5.0	-14.5
Cc1ccc(S(=O)(=O)c2nc(S(C)(=O)=O)sc2N2CCOCC2)cc1	1.0	8.3	-1.6	-0.7
Cc1cc(C)n(-c2ccc(C(=O)NC(C)C)cc2)n1	2.8	13.9	-2.7	2.3
CCOC(=O)C(C)Oc1cccc2c(=O)n(CC(=O)NCc3ccc4c(c3)OCO4)ccc12 (stereo not given)	12.0*	6.0	-1.0	-19.5
COc1ccc(NC(=O)COC(=O)[C@@H]2CCCN2S(=O)(=O)c2ccccc2F)c(OC)c1	5.7	5.7	-1.1	-16.1
CC(C)(C)c1ccc(Oc2ccc(NC(=O)c3cccs3)cn2)cc1	13.1*	-29.7	5.6	-2.4
Cc1ccsc1C(=O)Nc1cc(C(C)(C)C)nn1-c1ccccc1	13.6*	-2.8	0.5	21.9
O=C(N/N=C/c1c[nH]c2ccccc12)c1cc(-c2ccccc2)n[nH]1	-2.5	-20.8	3.2	6.3
CSc1ccccc1NC(=O)CN(C)C(=O)COc1ncnc2ccccc12	7.5	13.6	-3.4	-19.1
COC(=O)CNC(=O)Cn1c(=O)n(Cc2ccc(F)cc2)c(=O)c2sccc21	11.3*	2.2	-0.5	-41.6
O=C(O)CCC(=O)N1CCN(Cc2ccc3c(c2)OCO3)CC1	11.7*	7.2	-1.6	-43.2
COc1ccc(NC(=O)CC2C(=O)N(c3ccc(Cl)cc3)C(=S)N2NC(=O)c2cccc(F)c2)cc1 (stereo not given)	-0.2	-1.4	0.3	-6.2
O=C(N/N=C/c1c[nH]c2ccccc12)c1cc(-c2ccc(-c3ccccc3)cc2)n[nH]1	12.0*	-19.5	3.8	-20.6
SMILES	HTR5A ag	MOR-DOR inv ag	MOR-DOR ag	HTR5A inv ctr
COc1cc(/C=N/NC(=O)c2cc(-c3ccc4c(c3)OCO4)n[nH]2)ccc1O	0.5	-9.1	1.4	-23.2
Cc1cc2ccccc2n1CCNC(=O)COc1ccccc1	1.0	-170.2	31.0*	-27.6
CCOC(=O)C1=NNC(C(=O)OCC)C1C(=O)OCC (stereo not given)	-0.5	8.7	-1.7	1.9
CC(C)(C)C(=O)NC(=S)NNC(=O)c1ccc(-c2ccccc2)cc1	-23.2	30.4*	-6.0	87.0*
COc1ccc2nc(C)cc(N/N=C/c3ccccc3)c2c1	-2.5	-83.3	21.2*	-4.1
CCOC(=O)C1=C(CC)OC(N)=C(C#N)C1c1cccs1 (stereo not given)	10.9*	-19.6	3.5	-36.1
CCCc1nc(SCC(=O)NNC(=O)c2ccc(OC)cc2)c2ccccc2n1	-0.7	13.4	-2.6	1.9
Cc1csc2nc(O)c(C(=O)NCc3ccc4c(c3)OCO4)c(=O)n12	2.0	1.7	-0.3	-6.1
Cc1ccc2oc(=O)c3cnn(CC(=O)N4CCCc5ccccc54)c3c2c1	14.1*	5.5	-1.0	1.7
CC(C)N(CC(=O)Nc1ccc(Cl)cc1C(F)(F)F)C(=O)CCl	11.8*	-4.4	1.0	-30.1
Cc1cccc(C)c1NC(=O)CNC(=O)C(Cc1ccccc1)NC(=O)c1ccccc1 (stereo not given)	12.6*	2.7	-0.5	-46.2
